# CYP2C19 activ: activators of human cytochrome P450 2C19 | recombinant CYP2C19, luciferin-H EGE luminescence; stronger effect = higher value; 0 = fully inhibited enzyme, 1 = untreated enzyme | activation factor at 5 µM | 96,000 tested, under 10 active;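 active means activation factor of at least 2 at 5 µM in the primary screen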
# Target sequence (P33261 whole entry, looked up): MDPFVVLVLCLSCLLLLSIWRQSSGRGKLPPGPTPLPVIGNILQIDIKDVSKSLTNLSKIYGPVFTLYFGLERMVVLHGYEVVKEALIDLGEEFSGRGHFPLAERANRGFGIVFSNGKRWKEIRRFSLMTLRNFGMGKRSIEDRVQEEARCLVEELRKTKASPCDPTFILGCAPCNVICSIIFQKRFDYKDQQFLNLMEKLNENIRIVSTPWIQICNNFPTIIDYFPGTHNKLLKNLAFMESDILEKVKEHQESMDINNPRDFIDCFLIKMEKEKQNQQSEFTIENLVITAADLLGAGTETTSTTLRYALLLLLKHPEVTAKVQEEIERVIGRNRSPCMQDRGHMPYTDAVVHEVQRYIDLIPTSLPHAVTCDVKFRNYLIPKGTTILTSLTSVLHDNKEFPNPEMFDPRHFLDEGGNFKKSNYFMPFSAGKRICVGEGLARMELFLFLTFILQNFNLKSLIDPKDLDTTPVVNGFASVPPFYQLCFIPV
# CYP2C9 activ: increases human cytochrome P450 2C9 activity; activation factor at 5 µM; AID 1024; recombinant CYP2C9, luciferin-H conversion, luminescence; stronger effect = higher value; factor 1 = untreated enzyme, 0 = blocked; P11712; actives 1.4% (n = 96,000);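 active means activation factor of 2 or more for CYP2C9 at a 5 µM dose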
# CYP2C19 inh: inhibitors of human CYP2C19; P33261; CYP2C19 Supersomes, luciferin-H EGE luminescence, 30 min; actives 21% (n = 96,000); AID 778; inhibition, % at 5 µM;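 active means CYP2C19 inhibition above a set limit at 5 µM in the primary screen, cut at about 50% in these data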
# PostGolgi yeast: growth inhibition of a yeast mutant, post-Golgi transport screen. post-Golgi transport phenotypic cell assay. actives 0.9% (n = 98,000). inhibition, % at 10 µM;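 further: yeast cells grown in 1536-well plates; yeast grown about 18 h at 30C before absorbance read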
# CYP2C9 inhib: blocks human cytochrome P450 2C9. actives 20% (n = 96,000). P11712. inhibition, % at 5 µM. CYP2C9 Supersomes, luciferin-H conversion, luminescence;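 active means blocking of liver enzyme CYP2C9 beyond about 50% at 5 µM, limit read from the data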
# PostGolgi ctrl: inhibits growth of the yeast control strain. efflux-deficient yeast background strain, growth absorbance A615, 16 h. inhibition, % at 10 µM. actives 5% (n = 98,000)
# A number is an active result; n = inactive; x = no result shown. This is a sample that favours compounds with a hit; in the whole collection about 32% have one here. Unless noted, no stated cut-off is given here; in the data, active means inhibition above about 30%; inactive means the rest.
SMILES,CYP2C19 activ,CYP2C9 activ,CYP2C19 inh,PostGolgi yeast,CYP2C9 inhib,PostGolgi ctrl
Cc1ccc(NC(=O)CN2C(=O)S/C(=C\c3cc(C)n(C)c3C)C2=O)cc1,n,n,57,n,n,n
O=S(=O)(Nc1ccc2c(c1)OCCO2)c1ccc(F)cc1,n,n,88,n,69,n
COc1ccc(C2c3sc(=O)[nH]c3SC3C4CCC(C4)C23)cc1 (centres undefined),n,n,56,n,n,n
COc1cccc(-c2nc(-c3ccc(NC(=O)c4ccncc4)cc3)no2)c1,n,n,n,n,n,n
Cc1n[nH]c(C)c1N1C(=O)c2cccc3c(N4CCCCCC4)ccc(c23)C1=O,n,n,83,n,97,n
CC1=C(C(=O)OCC(C)C)C(c2ccsc2)NC(=O)N1 (centres undefined),n,n,65.0,n,52.5,n
CN(C)/N=C/C=C1\CC/C(=C\c2ccc(Br)cc2)C1=O,n,n,54,n,n,n
O=C(CN1CCC2(CC1)OCCO2)c1ccc2cc[nH]c2c1,n,n,86,n,n,n
Cc1ccc(S(=O)(=O)Nc2ccc3nc(C)sc3c2)cc1,n,n,n,n,79,n
O=C(O)C1CCCCC1C(=O)Nc1ccc(F)cc1F (centres undefined),n,n,n,n,n,n
Cc1ccc(OCC(=O)NNC(=O)c2cccnc2)cc1,n,n,n,n,n,n
COc1ccc(NC(=O)CSc2n[nH]c(N)n2)c([N+](=O)[O-])c1,n,n,n,n,n,n
Cc1nc2cc(C(F)(F)F)ccc2n1C1CCN(CC(=O)N2CCOCC2)CC1,n,n,n,n,n,n
O=C(C1CCCN(S(=O)(=O)c2cccs2)C1)N1CCN(C2CCCCC2)CC1 (centres undefined),n,n,n,n,n,n
Cc1cc(C)c(C#N)c(SCC(=O)c2cc(C)n(CCc3ccccc3)c2C)n1,n,n,82.3,n,84.8,n
Cc1c(NC(=O)C2Cc3ccccc3CN2C(=O)c2ccco2)c(=O)n(-c2ccccc2)n1C (centres undefined),n,n,n,n,n,n
COc1ccc(C(=O)/C=C/Nc2ccc([N+](=O)[O-])cc2C)cc1OC,n,n,60,n,n,n
CC(C(=O)NCC1CCCO1)n1cccc1C(=O)c1ccccc1 (centres undefined),n,n,n,n,n,n
COc1ccccc1NC(=O)CSc1nnc(-c2ccc(C)cc2)o1,n,n,n,x,n,x
CCOC(=O)c1cc(C#N)c(SCC(=O)c2cc(C#N)c(SC)nc2C)[nH]c1=O,n,n,n,n,74,n
CCOC(=O)N1CCC(NC(=O)c2cccn3c(=O)c4cc(Br)ccc4nc23)CC1,n,n,64,n,86,n
NC(=O)C(c1ccccc1)c1ncc(C(F)(F)F)cc1Cl (centres undefined),n,n,n,n,n,n
CCc1ccccc1N1C(=O)c2cccc3c(N4CCOCC4)c([N+](=O)[O-])cc(c23)C1=O,n,n,n,n,n,n
CCc1nnc(NS(=O)(=O)c2ccc(N3C(=O)C4CC=C(Cl)CC4C3=O)cc2)s1 (centres undefined),n,n,n,n,50.2,n
COCCNC(=O)c1sc2ncn(CC(=O)N3CCCCC3)c(=O)c2c1C,n,n,n,n,n,n
SMILES,CYP2C19 activ,CYP2C9 activ,CYP2C19 inh,PostGolgi yeast,CYP2C9 inhib,PostGolgi ctrl
Cc1cc(C)c(C(=O)COc2cccnc2[N+](=O)[O-])cc1C,n,n,63,n,n,n
c1ccc(Nc2nc(N3CCOCC3)nc(N3CCOCC3)n2)cc1,n,n,n,n,n,32.2
O=C(O)c1cc(-c2ccc(Cl)cc2)n[nH]1,n,n,n,n,n,n
O=S(=O)(NC1CCCc2ccccc21)c1cnc[nH]1 (centres undefined),n,n,68,n,52,n
CCC(Cc1ccccc1)NC(=O)CCn1cccc1 (centres undefined),n,n,65.7,n,66.3,n
COc1ccc(OC)c(S(=O)(=O)Nc2cccnc2)c1,n,n,n,n,n,n
CCc1cccc2c(C(=O)Cn3nnc(-c4ccc(OC)c(OC)c4)n3)c[nH]c12,n,n,71,n,62,n
CCN(CC)S(=O)(=O)c1csc(C(=O)Nc2ccccn2)c1,n,n,67,n,81,n
CCCCNC(=O)CC1SC(=NCC)N(CC)C1=O (centres undefined),n,n,n,n,n,n
COc1ccc(OC)c(C2=NOC(C(=O)N3CCN(c4ccccc4)CC3)C2)c1 (centres undefined),n,n,n,n,n,n
O=C(Oc1ccc(OC(=O)N2CCCCC2)cc1)c1ccccc1,n,n,n,n,n,n
Cc1onc(-c2ccccc2)c1C(=O)NC(C)C1CCCO1 (centres undefined),n,n,n,n,n,n
N#Cc1cc2ccccc2nc1SCc1cccnc1,n,n,52,n,n,n
CCOC(=O)C1CCN(C(=O)CN(c2cc(OC)ccc2OC)S(=O)(=O)c2ccccc2)CC1,n,n,n,n,n,n
COc1cccc(N2C(=O)N(c3ccccc3Cl)C3CS(=O)(=O)CC32)c1 (centres undefined),n,n,n,n,n,n
O=C(CSc1nc2ccccc2[nH]1)c1ccc2c(c1)OCO2,n,n,92,n,71,n
CCOC(=O)NC1(NC2CCCCC2)Oc2ccccc2O1,n,n,n,n,56.7,n
CCCn1nnc(NC(=O)COc2ccccc2Cl)n1,n,n,n,n,n,n
O=C(c1ccco1)N1CCN(C(c2ccccn2)c2nnnn2C2CCCC2)CC1 (centres undefined),x,x,x,n,x,n
O=C1CN(C(=O)CSc2nncn2-c2ccccc2)c2ccccc2N1,n,n,n,n,n,n
CC(C)NC(=O)c1cc(-n2cnnc2)ccc1Cl,n,n,n,n,n,n
Cn1c(=O)oc2cc(S(=O)(=O)Nc3cccc(C(=O)O)c3)ccc21,n,n,n,n,n,n
O=C(Nc1c(F)cc(F)cc1Br)c1cc(-c2ccco2)on1,n,2,n,n,n,n
O=C(O)c1ccc(-n2nnnc2SCc2ccccc2F)cc1,n,n,n,n,n,n
COc1ccc(CCNC(=O)c2sc(=S)n(C)c2N)cc1,n,n,n,n,60,n
CC1CCN(S(=O)(=O)c2ccc3c(c2)oc(=O)n3CC(=O)N2CCc3ccccc3C2)CC1,n,n,n,n,n,n
CCN(c1ccccc1)S(=O)(=O)c1ccc(F)cc1,n,n,n,n,n,n
CCN(CC)S(=O)(=O)c1ccc(NC(=O)COc2c(OC)cccc2OC)cc1,n,n,n,n,n,n
Cc1c([N+](=O)[O-])c(C(=O)Nc2ccc3c(c2)OCCO3)nn1C,n,n,68,n,n,n
O=C(Nc1ccc(Cl)cc1F)C1CCN(S(=O)(=O)c2cccnc2)CC1,n,n,n,n,n,n
